# “And” between values parts separate entries of the source, which are not always exact repeats. Equal values may be shown once.
# Biological target: Mitogen-activated protein kinase 1 (Homo sapiens) (UniProt P28482)
# Conditions: Compound concentration 20.0 uM, Protein concentration 2.0 uM, Result type QC Liability
# Chain of Mitogen-activated protein kinase 1 (Homo sapiens) (P28482 whole entry): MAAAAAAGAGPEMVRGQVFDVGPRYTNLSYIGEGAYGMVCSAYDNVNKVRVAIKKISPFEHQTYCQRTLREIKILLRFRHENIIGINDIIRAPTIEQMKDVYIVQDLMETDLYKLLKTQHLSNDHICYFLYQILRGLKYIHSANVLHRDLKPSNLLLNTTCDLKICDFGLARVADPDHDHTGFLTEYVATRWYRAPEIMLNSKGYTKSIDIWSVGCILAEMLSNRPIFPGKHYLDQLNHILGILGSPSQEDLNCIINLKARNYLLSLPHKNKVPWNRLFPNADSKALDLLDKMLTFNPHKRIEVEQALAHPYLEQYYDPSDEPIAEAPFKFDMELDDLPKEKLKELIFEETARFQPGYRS
row,SMILES,ΔTm
1,COc1cc2nc(-c3cc(F)ccc3O)nc(N[C@@H]3CNC[C@H]3C(C)(C)O)c2cc1OC,3 °C
2,Cc1c(NC(=O)COc2ccc(Cl)cc2C(=O)c2cc(F)cc(C(F)(F)F)c2)ccc(C(=O)O)c1F,0.12 °C and 0.93 °C
3,Cc1cc2nc(N3CCC(C(=O)NC4CCCC4)CC3)n(C(C)C)c2cc1C,0 °C
4,CN(C)C/C=C/C(=O)Nc1cc2c(Nc3ccc(F)c(Cl)c3)ncnc2cc1OC[C@@H]1CCCO1,-1.79 °C
5,CCCCCCC(Sc1nc(Cl)cc(NCc2ccc(-c3ccccc3)cc2)n1)C(=O)O (centres undefined),0 °C
6,COc1ccccc1Nc1nc(-c2nn(Cc3c(F)cc(OCCCO)cc3F)c3ccccc23)ncc1OC,0.16 °C
7,CN1C(=O)Cc2ccc(-c3ccc(C[C@@H](C#N)NC(=O)[C@@H]4N[C@H]5CC[C@@H]4C5)c(F)c3)cc21,-0.2 °C
8,CNC(=O)c1ccc2c(c1)NC(=O)/C2=C(\Nc1ccc(CN2CCCCC2)cc1)c1ccccc1,0.02 °C
9,CN(C)C/C=C/C(=O)Nc1ccc(C(=O)Nc2cccc(Nc3ncc(Cl)c(-c4c[nH]c5ccccc45)n3)c2)cc1,-1.25 °C
10,COc1c(-c2cn(C3CCC(=O)NC3=O)nn2)csc1C(=O)N1CCCC1 (centres undefined),0.26 °C
11,CN[C@@H](C)C(=O)N[C@H](C(=O)N1CCC[C@H]1c1nc(C(=O)c2ccc(F)cc2)cs1)C1CCCCC1,0.23 °C
12,CN(CC(=O)Nc1ccc(F)c(F)c1F)C(=O)c1ccc2c(c1)OCCO2,0.49 °C
13,O=S(=O)(Nc1ccc(C(O)(C(F)(F)F)C(F)(F)F)cc1)c1cccs1,1.04 °C
14,O=C(O)Cc1ccc(CCNS(=O)(=O)c2ccc(Cl)cc2)cc1,-0.52 °C
15,Cc1nccc(COC(=O)N2C[C@@H]3[C@@H](CNC(=O)c4ccc5[nH]nnc5c4)[C@@H]3C2)n1,0.26 °C

# Biological target: T1, Aurora kinase A (Homo sapiens) (UniProt O14965)
# T1 sequence (whole entry): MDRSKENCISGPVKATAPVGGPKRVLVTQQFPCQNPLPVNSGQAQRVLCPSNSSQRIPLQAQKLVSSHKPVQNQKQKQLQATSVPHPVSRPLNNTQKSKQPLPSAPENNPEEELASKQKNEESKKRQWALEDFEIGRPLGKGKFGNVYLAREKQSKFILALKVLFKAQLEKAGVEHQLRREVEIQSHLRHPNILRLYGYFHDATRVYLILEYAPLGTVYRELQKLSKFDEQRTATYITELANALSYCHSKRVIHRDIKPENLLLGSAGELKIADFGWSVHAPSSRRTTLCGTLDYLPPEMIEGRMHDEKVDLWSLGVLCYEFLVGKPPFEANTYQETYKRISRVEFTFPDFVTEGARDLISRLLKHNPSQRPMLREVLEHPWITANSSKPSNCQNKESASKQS
# Conditions: Compound concentration 20.0 uM, Protein concentration 2.0 uM, Result type QC Liability
row,SMILES,ΔTm
1,CC1CCN(c2ccnc(NCc3cn(C)cn3)n2)CC1,-0.52 °C
2,O=C(O)C[C@H]1CC[C@H](c2ccc(NC(=O)c3nnc(Nc4ccc(F)c(F)c4)o3)cc2)CC1,0.92 °C
3,NCC1CCC(CNc2nc(NCc3ccccc3OC(F)(F)F)ncc2[N+](=O)[O-])CC1 (centres undefined),1.01 °C
4,CC(=O)Nc1c(F)cc(C(=O)N[C@H]2CC[C@H](O)CC2)cc1O[C@@H](C)c1ccccc1,-0.15 °C
5,COc1ccc(-c2csc(NC(=O)[C@H]3CCCCN3S(=O)(=O)c3ccc(C)cc3)n2)cc1,0.39 °C
6,CCc1ccccc1C(=O)Nc1n[nH]c2c(C)c(F)c(C3C(C#N)=C(C)N(C)C(C)=C3C#N)cc12,5.56 °C
7,Cn1cnc(Cn2ccc3ccc(CNCc4[nH]c5ccccc5c4[C@H]4NC(=O)c5ccc(O)cc54)cc32)c1,0.59 °C
8,COc1cccc(CNc2ccc(S(=O)(=O)Nc3nc4ccccc4s3)cc2)c1O,1.13 °C
9,C[C@@H]1OCC2(CCN(c3cnc(Sc4ccnc(N)c4Cl)c(N)n3)CC2)[C@@H]1N,-0.32 °C
10,CC(C)c1cnn2c(NCc3ccccc3)cc(NCCCCCCN)nc12,-1.2 °C
11,O=C(O)CCCCN(CCc1ccccc1OCc1ccc(CCc2ccccc2)cc1)Cc1ccc(C(=O)O)cc1,-0.23 °C
12,COc1ccc2c(O[C@@H]3C[C@H]4C(=O)N[C@]5(C(=O)O)CC5/C=C\CCCCC[C@H](NC(=O)OC5CCCC5)C(=O)N4C3)cc(-c3csc(NC(=O)C(C)C)n3)nc2c1C (some centres undefined),0.2 °C [middle of 4 runs]
13,C[C@@H](COCCC(=O)N1CCN(c2ncc(C(F)(F)F)cn2)CC1)Nc1cn[nH]c(=O)c1C(F)(F)F,-0.45 °C
14,CCn1c(=O)c2c(C)c(C(=O)N3CCC(O)CC3)sc2n(CCC(F)(F)F)c1=O,0.03 °C
15,O=C(CNC(=O)c1ccc(-c2ccccc2)cc1)NC1CCCc2ccccc21 (centres undefined),-1.46 °C
16,O=C1COc2cc(C(=O)N(Cc3ccc(C(=O)Nc4ccncn4)cc3)C3CC3)ccc2N1,0.08 °C
17,CC(=O)Oc1ccc2c(c1)[C@@]1(C)CCC[C@](C)(C(=O)OC(=O)[C@@]3(C)CCC[C@]4(C)c5cc(OC(C)=O)ccc5CC[C@@H]34)[C@@H]1CC2,-1.32 °C
18,CC(C)C(=O)N1CCC(c2cn(C)c3ncc(NC(=O)c4cccc(C#N)c4)c(C(F)(F)F)c23)CC1,-0.71 °C
19,Cc1nccn1-c1ccc(Sc2cccc(C3(C(N)=O)CCOCC3)c2)cc1,-0.31 °C
20,CCn1c(CNC(=O)c2ncc(C)nc2N)[n+](CC)c2ccc(C(=O)N(C)CCN(C)C)cc21,-0.29 °C

row,SMILES,ΔTm
1,O=C(O)CCC/C=C\C[C@@H]1[C@@H](/C=C/[C@@H](O)COc2cccc(C(F)(F)F)c2)[C@H](O)C[C@@H]1O,-0.25 °C
2,COc1cc2nc(C)nc(N[C@H](C)c3cc(N)cc(C(F)(F)F)c3)c2cc1O[C@H]1CCOC1,0.75 °C
3,NCc1ccc(OCCCc2sc(-c3ccc4c(c3)/C(=N/Nc3nc5ccccc5s3)CCC4)nc2C(=O)O)cc1,1.25 °C
4,CN(C)C(=O)c1cc2cnc(Nc3ccc(N4CCN(CCCCNC(=O)COc5cccc6c5C(=O)N(C5CCC(=O)NC5=O)C6=O)CC4)cn3)nc2n1C1CCCC1 (centres undefined),4.38 °C
5,COc1cc2nc(-c3cc(F)ccc3O)nc(N[C@@H]3CNC[C@H]3C(C)(C)O)c2cc1OC,3.06 °C
6,Cc1c(NC(=O)COc2ccc(Cl)cc2C(=O)c2cc(F)cc(C(F)(F)F)c2)ccc(C(=O)O)c1F,-0.24 °C and -1.26 °C
7,Cc1cc2nc(N3CCC(C(=O)NC4CCCC4)CC3)n(C(C)C)c2cc1C,0.01 °C
8,CN(C)C/C=C/C(=O)Nc1cc2c(Nc3ccc(F)c(Cl)c3)ncnc2cc1OC[C@@H]1CCCO1,1.39 °C
9,CCCCCCC(Sc1nc(Cl)cc(NCc2ccc(-c3ccccc3)cc2)n1)C(=O)O (centres undefined),-1.22 °C
10,COc1ccccc1Nc1nc(-c2nn(Cc3c(F)cc(OCCCO)cc3F)c3ccccc23)ncc1OC,-0.7 °C
11,CN1C(=O)Cc2ccc(-c3ccc(C[C@@H](C#N)NC(=O)[C@@H]4N[C@H]5CC[C@@H]4C5)c(F)c3)cc21,-0.07 °C
12,CNC(=O)c1ccc2c(c1)NC(=O)/C2=C(\Nc1ccc(CN2CCCCC2)cc1)c1ccccc1,3.8 °C
13,CN(C)C/C=C/C(=O)Nc1ccc(C(=O)Nc2cccc(Nc3ncc(Cl)c(-c4c[nH]c5ccccc45)n3)c2)cc1,10.2 °C
14,COc1c(-c2cn(C3CCC(=O)NC3=O)nn2)csc1C(=O)N1CCCC1 (centres undefined),-1.14 °C
15,CN[C@@H](C)C(=O)N[C@H](C(=O)N1CCC[C@H]1c1nc(C(=O)c2ccc(F)cc2)cs1)C1CCCCC1,-1.15 °C
16,CN(CC(=O)Nc1ccc(F)c(F)c1F)C(=O)c1ccc2c(c1)OCCO2,-0.17 °C
17,O=S(=O)(Nc1ccc(C(O)(C(F)(F)F)C(F)(F)F)cc1)c1cccs1,0.57 °C
18,O=C(O)Cc1ccc(CCNS(=O)(=O)c2ccc(Cl)cc2)cc1,-0.24 °C
19,Cc1nccc(COC(=O)N2C[C@@H]3[C@@H](CNC(=O)c4ccc5[nH]nnc5c4)[C@@H]3C2)n1,-0.07 °C

# — ChEMBL document CHEMBL5308504, “Tm Shift (DSF) assay results for EUbOPEN Chemogenomics Library” (2023)
